According to PMC5540273 (PLoS ONE, 2017):

What follows are compounds tested on TSSK3. Settings: concentration: 1 μM, replicates: in singlicate; n = 1.
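Further: KINOMEscan kinase panel screen.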

**Q.** COC(=O)Nc1nc2cc(Oc3ccc(NC(=O)Nc4cc(F)ccc4F)cc3)ccc2[nH]1.Cl [GW701424] was tested. Which “%Inh” value did it give?
**A.** 8%

**Q.** O=c1cc(N2CCOCC2)nc2n(Cc3cccc(Cl)c3Cl)c(C3CC3)nn12 [GSK2358994] was tested. Which “%Inh” value did it give?
**A.** 0%

**Q.** How did the “%Inh” value turn out when Nc1nccc(-c2c(-c3ccc(F)cc3)ncn2C2CCN(CC(F)(F)F)CC2)n1 [SB-236560] was run?
**A.** 67%

**Q.** How did the “%Inh” value turn out when O=C(Nc1cccc(-c2nn3ncccc3c2-c2ccnc(Nc3cccc(C(F)(F)F)c3)n2)c1)c1c(F)cccc1F [GSK299495] was run?
**A.** 18%

**Q.** CSc1ccc(-c2cc3ncnc(SCC(=O)O)c3s2)cc1 was tested. Which “%Inh” value did it give?
**A.** 0%

**Q.** How did the “%Inh” value turn out when Cn1ccc2ncnc(Oc3ccc(NC(=O)Nc4ccncc4)c(Cl)c3)c21 was run?
**A.** 0%

**Q.** With O=c1cc(N2CCOCC2)nc2n(Cc3cccc4ccccc34)ccn12 [GSK2333389] as the compound, how does the “%Inh” value read?
**A.** 0%

**Q.** CCc1nc(-c2cccc(C)c2)c(-c2ccnc(NCc3ccccc3)c2)s1 was tested. Which “%Inh” value did it give?
**A.** 1%

**Q.** Which “%Inh” value does the source give for CC(C)(C)n1cnc2c(N)ncnc21 [SKF-97359] here?
**A.** 45%

**Q.** For COc1ccc(CNC(=O)NC2CCN(c3ccnc(Nc4ccc(OC)cc4)n3)C2)cc1 (stereo not shown) [GSK1379727], which “%Inh” value is on record?
**A.** 5%

**Q.** Fc1ccc(-c2ncn(CCCN3CCOCC3)c2-c2ccccn2)cc1 [SB-211742] was tested. Which “%Inh” value did it give?
**A.** 0%

**Q.** With O=c1cc(N2CCOCC2)nc2n(Cc3cccc(F)c3)ccn12 [GSK2297430] as the compound, how does the “%Inh” value read?
**A.** 0%

**Q.** With COc1cc(Nc2nccc(N3CCC(NC(=O)c4cccc(NC(C)=O)c4)C3)n2)cc(OC)c1OC (stereo not shown) [GSK1379754] as the compound, how does the “%Inh” value read?
**A.** 20%

**Q.** Which “%Inh” value does the source give for Cc1cccc(Cn2ccn3c(=O)cc(N4CCOCC4)nc23)c1 [GSK2297542] here?
**A.** 17%

**Q.** How did the “%Inh” value turn out when O=C(NOCC1CC1)c1ccc(F)c(F)c1Nc1ccc(I)cc1Cl was run?
**A.** 0%

**Q.** How did the “%Inh” value turn out when C[C@@H](Oc1cc(-n2cnc3ccc(NC(=O)NC(C)(C)C)cc32)sc1C(N)=O)c1ccccc1Cl [GSK346294] was run?
**A.** 21%

**Q.** Cc1nnc(-c2ccc(C)c(-c3ccc(C(=O)Nc4ccc(NS(C)(=O)=O)cc4)cc3)c2)o1 [GW702865] was tested. Which “%Inh” value did it give?
**A.** 3%

**Q.** With N#Cc1ccc(-c2cc(-c3c[nH]nc3-c3ccccn3)ccn2)cc1 [GW693028] as the compound, how does the “%Inh” value read?
**A.** 8%

**Q.** For O=C(Nc1n[nH]c2cc(-c3cccc(F)c3)ccc12)C1CC1 [SB-735464], which “%Inh” value is on record?
**A.** 9%

**Q.** How did the “%Inh” value turn out when Cn1cc(-c2ccc3c(c2)CCN3C(=O)Cc2ccccc2Cl)c2c(N)ncnc21 [GSK2608885] was run?
**A.** 7%

**Q.** For CC(C)Oc1ccc2c(-c3ccnc(Nc4ccc(N5CCN(C)CC5)cc4)n3)cnn2n1 [GW696155], which “%Inh” value is on record?
**A.** 96%

**Q.** With O=C(NCCCN1CCOCC1)c1cccc(Nc2nccc(Nc3ccc(Oc4ccccc4)cc3)n2)c1 [GW663929] as the compound, how does the “%Inh” value read?
**A.** 10%

**Q.** COc1cc2c(cc1OC[C@@H](O)CO)ncc1c3ccc(C#N)cc3[nH]c21 was tested. Which “%Inh” value did it give?
**A.** 0%

**Q.** How did the “%Inh” value turn out when CN(C1=C(c2ccccc2)C(=O)NC1=O)c1ccccc1 [SB-334860] was run?
**A.** 15%

**Q.** With Fc1ccc(-c2nn3c(OCC(F)(F)F)cccc3c2-c2ccncc2)cc1 [GW514784] as the compound, how does the “%Inh” value read?
**A.** 5%

**Q.** How did the “%Inh” value turn out when O=C1NC(=O)C(N2CCc3ccccc32)=C1c1cccc(Cl)c1 [SB-408010] was run?
**A.** 0%

**Q.** How did the “%Inh” value turn out when Cl.Nc1ncnc2occ(-c3ccc(NC(=O)Nc4cc(C(F)(F)F)ccc4F)cc3)c12 [SB-707548] was run?
**A.** 11%

**Q.** With NS(=O)(=O)CCc1cccc(Nc2nccc(-c3c(-c4cccc(NC(=O)c5c(F)cccc5F)c4)nn4ccccc34)n2)c1 [GSK336735] as the compound, how does the “%Inh” value read?
**A.** 23%

**Q.** How did the “%Inh” value turn out when Cc1nnc(-c2ccc3ncc(-c4ccc(S(C)=O)cc4)n3c2)o1 (stereo not shown) was run?
**A.** 0%

**Q.** COc1ccc(Nc2nccc(N3CCC(NC(=O)Nc4cccc(C(C)=O)c4)C3)n2)cc1 (stereo not shown) [GSK1379731] was tested. Which “%Inh” value did it give?
**A.** 8%

**Q.** With NCC(NC(=O)c1cc(-c2cn[nH]c2)c(-c2ccnc3[nH]ccc23)s1)c1ccccc1.O=C(O)C(F)(F)F.O=C(O)C(F)(F)F (stereo not shown) [GSK1325775] as the compound, how does the “%Inh” value read?
**A.** 23%

**Q.** Which “%Inh” value does the source give for N#Cc1c(N2CCOCC2)sc(-c2ccn[nH]2)c1-c1ccc(Cl)cc1 here?
**A.** 0%

**Q.** c1ccc(-c2n[nH]cc2-c2ccnc3ccccc23)nc1 [GW271431] was tested. Which “%Inh” value did it give?
**A.** 22%

**Q.** Nc1nc(-c2ccc3c(N)n[nH]c3c2)cc(N2CCCC2)n1 [GSK2227430] was tested. Which “%Inh” value did it give?
**A.** 17%
